# Assay results from PubChem BioAssay (NCATS).
# Where “and” joins values, the source holds several entries; their conditions need not be identical. Identical values can stand only once. Inconclusive results are not listed. Calls of active or inactive are those of the source. Unless noted, calls come from the whole dose curve; as a rule, active = well fitted curve in the direction sought with a large enough effect; inconclusive = small, poorly fitted or top-dose-only effect, or another doubt; inactive = no such curve, though single readings can be large; an effect the other way counts as inactive or inconclusive.
# How the values were obtained:
# [1] = qHTS Assay for Identifying Gametocytocidal Compounds (AID 743244);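 note: % is set by controls: 0 for no effect and ±100 for the full control effect; actives lower the fluorescent signal which means gametocytes are killed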; details: P. falciparum 3D7 stage III-V gametocytes, alamarBlue, 72 h; max response: stronger effect = lower value
# How it was run: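 Stage III–V gametocytes of P. falciparum 3D7 were seeded at 20,000 cells/well onto pre-dispensed compounds. After 72 h, 37 °C, 5% CO2, alamarBlue was added for another 24 h.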
# [2] = qHTS assay to identify small molecule inhibitors of chordoma cells - UCH-1 (AID 1259355); note: % is set by controls: 0 for no effect and ±100 for the full control effect; nearly all actives have a fitted effect of over 55% in size
# How it was run: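 Screening used approved and investigational drugs in 15-point titration against 800 seeded cells per well. A fixed combination of auranofin with camptothecin, doxorubicin, rubitecan and topotecan followed compound addition, and growth was scored by CellTiter-Glo after 48hr.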
# [3] = qHTS profiling for inhibitors of Plasmodium falciparum (3D7) proliferation (AID 743322);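 note: infected erythrocytes exposed to compound for 72 h before lysis; 100% = DMSO vehicle wells and 0% = 0.29 µM artemisinin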; details: P. falciparum 3D7 proliferation; at 28.7 µM (top of the series) unless noted
# How it was run: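 Parasite DNA was quantified by SYBR Green I fluorescence (ex 485, em 535 nm) after overnight lysis in saponin/Triton buffer at room temperature. Cultures at 0.3% parasitemia and 2.5% hematocrit were first exposed to compound for 72 h at 37 C; signals were normalised to artemisinin (0.29 uM) and vehicle wells.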
# [4] = qHTS profiling for inhibitors of Plasmodium falciparum (DD2) proliferation (AID 743323; call rule not given here); details: lower = more inhibition; at 28.7 µM (top of the series) unless noted
# How it was run: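 Parasite DNA quantified by SYBR Green fluorescence (ex 485, em 535 nm) after saponin/Triton lysis and overnight dark incubation. Cultures: 0.3% parasitemia, 2.5% hematocrit, 72 h, 37 C; data scaled between DMSO and 0.29 uM artemisinin.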
# [5] = qHTS profiling for inhibitors of Plasmodium falciparum (HB3) proliferation (AID 743324); details: Plasmodium falciparum HB3 blood-stage proliferation; at 28.7 µM (top of the series) unless noted;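 note: 100% = DMSO vehicle wells and 0% = artemisinin-treated control wells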
# How it was run: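 SYBR Green fluorescence (485 ex/535 em) of lysed cultures, incubated overnight at room temperature in the dark, quantifies parasite DNA. Infected erythrocytes at 0.3% parasitemia and 2.5% hematocrit were exposed 72 h; values normalized to DMSO and 0.29 uM artemisinin controls.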
# [6] = qHTS assay for small molecule agonists of the antioxidant response element (ARE) signaling pathway measured by Nrf2-dependant transcriptional activity (AID 720636; active = well fitted curve in the direction sought with a large enough effect in the repeat runs; an effect the other way counts as inactive or inconclusive;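 note: HepG2 cells with an ARE-driven luciferase reporter; % of control where 0% means no effect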)
# How it was run: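 First, ARE-luc HepG2 cells attached for 6 hr at 37 C in 1% dialyzed FBS medium. Next, compound or DMSO was added and incubated 16 hr. Finally, ONE-Glo reagent was added and luminescence measured after 30 min.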
# [7] = qHTS assay for small molecule antagonists of the retinoid-related orphan receptor gamma (ROR-gamma) signaling pathway - cell viability counter screen (AID 720652; active = well fitted curve in the direction sought with a large enough effect in the repeat runs; an effect the other way counts as inactive or inconclusive;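 note: CHO reporter cells with doxycycline-induced ROR-gamma expression; compound exposure lasted 16 hr before ATP read; % is set by controls: 0 for no effect and ±100 for the full control effect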)
# How it was run: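 ATP-based viability readout in the ROR-gamma reporter CHO cells after 16 hr compound exposure under doxycycline induction.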
# [8] = qHTS assay for small molecule agonists of the antioxidant response element (ARE) signaling pathway measured by Nrf2-dependant transcriptional activity - cell viability counter screen (AID 720653; active = well fitted curve in the direction sought with a large enough effect in the repeat runs; an effect the other way counts as inactive or inconclusive; note: % is set by controls: 0 for no effect and ±100 for the full control effect); details: ARE-bla HepG2 viability, CellTiter-Glo ATP luminescence, 16 h; stronger effect = lower value
# How it was run: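 ARE-bla HepG2 cells treated with compounds for 16 h at 37C; this counter screen measures viability as intracellular ATP by CellTiter-Glo luminescence after 30 min at room temperature.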
# [9] = qHTS assay for cell viability of HEK293 cells (AID 743288); details: ATP luminescence (CellTiter-Glo), 18 h; max response: stronger effect = lower value; note: % is set by controls: 0 for no effect and ±100 for the full control effect; nearly all actives have a fitted effect of over 50% in size
# How it was run: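 After 18 h compound exposure at 37 C, parental HEK293 cells (2,000/well) are lysed with CellTiter-Glo and luminescence is read following 30 min at room temperature.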
# [10] = qHTS assay to identify small molecule inhibitors of chordoma cells - UCH-2 (AID 1259356); note: % is set by controls: 0 for no effect and ±100 for the full control effect
# [11] = qHTS assay for cell viability of the p53RE-bla HCT-116 cell line (AID 743292); note: % is set by controls: 0 for no effect and ±100 for the full control effect; nearly all actives have a fitted effect of over 55% in size
# How it was run: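 Quantitative high-throughput format: compounds in DMSO were pinned onto p53RE-bla HCT-116 cells (4,000/well) and incubated 16 h at 37 C. Total intracellular ATP, read by CellTiter-Glo luminescence, reflects viable cell number.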
smiles,measurement,setting,value
CC(C)Cc1ccc([C@@H](C)C(=O)NS(C)(=O)=O)cc1,max response,[1],17.9% (inactive)
same,Potency,[2],inactive
CC1(C)C(\C=C/C=C\C=C/C=C2/N(CCCCS(=O)(=O)O)c3ccc4ccccc4c3C2(C)C)=[N+](CCCCS(=O)(=O)[O-])c2ccc3ccccc3c21,max response,[1],2.8% (inactive)
same,Potency,[2],inactive
C[C@H]1[C@@H](OC(=O)CCC(=O)O)O[C@@H]2OC3(C)CC[C@H]4[C@H](C)CC[C@@H]1[C@@]24OO3,remaining parasite growth % (stronger effect = lower value),[3],-0.578%
same,"activity, percent of control",[4],-0.204%
same,"remaining proliferation (% of control), lower = more inhibition",[5],-0.191%
same,Potency,[2],inactive
C[C@H](CCC(=O)O)[C@H]1CC[C@H]2[C@@H]3[C@H](O)C[C@@H]4C[C@H](O)CC[C@]4(C)[C@H]3C[C@H](O)[C@]12C,Potency,[6],inactive
same,outcome,[7],inactive
same,max response,[8],1.94% (inactive)
same,max response,[1],-6.23% (inactive)
same,max response,[9],-4.94% (inactive)
same,Potency,[2],inactive
O=C(OC[C@H]1O[C@](O)(COC(=O)c2cccnc2)[C@@H](OC(=O)c2cccnc2)[C@@H]1OC(=O)c1cccnc1)c1cccnc1,max response,[1],-9.26% (inactive)
same,Potency,[2],inactive
CC(C)(C)NC[C@H](O)COc1ccccc1C1CCCC1,Potency,[10],inactive
O=C(NCCNCC(O)COc1ccc(O)cc1)N1CCOCC1 (stereo not given),max response,[1],-13.8% (inactive)
same,Potency,[2],inactive
O=P(O)(O)OC[C@H]1O[C@](O)(COP(=O)(O)O)[C@@H](O)[C@@H]1O,max response,[1],2.17% (inactive)
same,Potency,[2],inactive
NC(N)=NCC1COC2(CCCCC2)O1 (stereo not given),max response,[1],9.74% (inactive)
same,Potency,[2],inactive
OC/C=C/c1ccccc1,max response,[1],2.6% (inactive)
same,Potency,[2],inactive
Cc1c(Cl)cccc1Nc1ncccc1C(=O)O,max response,[1],-5.77% (inactive)
same,Potency,[2],inactive
CCOc1cc(-c2nccc3cc(OC)c(OC)cc23)cc(OCC)c1OCC,max response,[1],-3.95% (inactive)
same,Potency,[2],inactive
CC1CC(OC(=O)C(O)c2ccccc2)CC(C)(C)C1 (stereo not given),max response,[1],25% (inactive)
same,Potency,[2],inactive
CO[C@@H]1[C@H](OC(=O)/C=C/C=C/C=C/C=C/C(=O)O)CC[C@]2(CO2)[C@H]1[C@@]1(C)O[C@@H]1CC=C(C)C,max response,[8],8.65% (inactive)
same,max response,[1],-5.74% (inactive)
same,max response,[9],-10.5% (inactive)
same,Potency,[2],inactive
Cc1ncc(C[n+]2csc(CCOP(=O)(O)O)c2C)c(N)n1,max response,[1],-3.97% (inactive)
same,Potency,[2],inactive
Nc1ncnc2c1ncn2[C@H]1CC[C@@H](CO)O1,Potency,[6],inactive
same,outcome,[7],inactive
same,max response,[8],-18.5% (inactive) and 2.96% (inactive)
same,max response,[1],-3.96% (inactive)
same,max response,[9],-8.27% (inactive) and 0.717% (inactive)
same,Potency,[2],inactive
CC(C)NCC(O)COc1ccccc1-n1cccc1 (stereo not given),Potency,[10],inactive
NC(=O)[C@H]1O[C@@H](O)[C@H](O)[C@@H](O)[C@@H]1O,max response,[1],-1.37% (inactive)
same,Potency,[10],inactive
CC1CCC(NC(=O)N(CCCl)N=O)CC1 (stereo not given),max response,[1],3.88% (inactive)
same,Potency,[10],inactive
NC(N)=O,Potency,[6],inactive
same,outcome,[7],inactive
same,max response,[8],-1.96% (inactive)
same,max response,[1],2.55% (inactive)
same,max response,[9],0.964% (inactive)
same,Potency,[10],inactive
COc1ccc(/C=N/NC(=O)c2ccncc2)c(C(=O)O)c1OC,max response,[1],9% (inactive)
same,Potency,[10],inactive
OCC(O)CO,Potency,[6],inactive
same,outcome,[7],inactive
same,max response,[8],-6.54% (inactive) and -5.61% (inactive)
same,max response,[1],9.54% (inactive)
same,max response,[9],1.91% (inactive) and -2.54% (inactive)
same,outcome,[11],inactive
same,Potency,[10],inactive
O=P(O)(O)O,Potency,[6],inactive
same,outcome,[7],inactive
same,max response,[8],-2% (inactive)
same,max response,[1],-3.37% (inactive)
same,max response,[9],-7.47% (inactive)
same,Potency,[10],inactive
C[C@H](CCC(=O)O)[C@H]1CC[C@H]2[C@@H]3CC[C@@H]4C[C@H](O)CC[C@]4(C)[C@H]3C[C@H](O)[C@]12C,Potency,[6],inactive
same,outcome,[7],inactive
same,max response,[8],-10.6% (inactive)
same,max response,[1],6.91% (inactive)
same,max response,[9],3.72% (inactive)
same,Potency,[10],inactive
